A short description of assay [1]: qHTS profiling of the MIPE4 collection as inhibitors of Plasmodium falciparum (DD2) proliferation (Rep 2) (AID 743346; call rule not given here). The conditions noted are these: P. falciparum Dd2 in erythrocytes, SYBR Green DNA, 72 h; at 28.5 µM unless noted. Summed up:
(§1)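 Erythrocytes infected with P. falciparum (0.3% parasitemia, 2.5% hematocrit) incubated with compounds 72 h at 37 C, 5% CO2. Lysis with saponin/Triton buffer containing SYBR Green I, overnight at room temperature in the dark; DNA fluorescence (485/535 nm) normalised to 0.29 uM artemisinin and DMSO.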
On the technique in general: In qHTS, concentration-response curves come from the screen itself.

Assay [2] is described as follows: qHTS profiling of the MIPE4 collection as inhibitors of Plasmodium falciparum (HB3) proliferation (AID 743347; call rule not given here;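 also: plate controls were DMSO vehicle wells for no effect and artemisinin wells for full effect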). The note with it: P. falciparum HB3 in erythrocytes, SYBR Green DNA, 72 h; at 28.5 µM unless noted. The essentials:
as §1

The nature of assay [3]: High-throughput drug toxicity screening in the BPDCN cell line Gen2.2 (AID 1224824; call rule not given here;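 also: cells exposed to compounds for 48 h before reading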). The conditions noted are these: Gen2.2 BPDCN cells; at 45.8 µM (top of the series) unless noted. The essentials:
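Readout is ATP luminescence from Gen2.2 cells after two days of drug exposure in serum-containing medium at 37 °C. Values express percent activity, with vehicle defining full signal and 9.2 uM bortezomib defining zero.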

Assay [4] in a line: qHTS assay for measurement of the activity of small molecule inhibitors on Zika virus induced Caspase-3 activity in human iPSC derived neural progenitor cells (hNPCs) (AID 1224857). Also: nearly all actives have a fitted effect of over 65% in size. Also: potency is read from the fitted curve at half-maximal effect. Summed up:
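Caspase-3/7 induction by a 6-hour ZIKV infection was quantified with a luminescent Caspase-Glo 3/7 reagent incubated 30 minutes at room temperature. Compounds were preincubated with hNPCs for 1 hour; inhibition was calculated against uninfected and infected control wells.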

The nature of assay [5]: qHTS assay for measurement of the activity of small molecule inhibitors on Zika virus induced Caspase-3 activity in human astrocytoma cells (AID 1224859). Also: potency is read from the fitted curve at half-maximal effect. The essentials:
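In SNB-19 cells plated at 250 cells/well and grown 16-20 h, compounds were applied 1 h before ZIKV (2 FFU/cell). Six hours later caspase-3/7 luminescence was recorded.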

Assay [6] is described as follows: qHTS Screen of the MIPE 4.0 Collection Against Ewings Sarcoma (RDES) (AID 1259252). Also: nearly all actives have a fitted effect of over 35% in size. Also: potency is read from the fitted curve at half-maximal effect. Summed up: (§2)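 Dose series incubated 48 h with cells in RPMI plus 5% FBS, glutamine and penicillin/streptomycin; cell viability then quantified via CellTiter-Glo.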
Assay [7] in a line: qHTS Screen of the MIPE 4.0 Collection Against Ewings Sarcoma (TC71) (AID 1259253). Also: nearly all actives have a fitted effect of over 40% in size. Also: potency is read from the fitted curve at half-maximal effect. Summed up: as §2
A short description of assay [8]: qHTS Screen of the MIPE 4.0 Collection Against Ewings Sarcoma (EW8) (AID 1259255). Also: nearly all actives have a fitted effect of over 35% in size. Also: potency is read from the fitted curve at half-maximal effect.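 As to viability: 100% = DMSO-treated cells and 0% = medium-only wells without cells.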 Summed up: as §2
A short description of assay [9]: qHTS Screen of the MIPE 4.0 Collection Against Ewings Sarcoma (TC32) (AID 1259256). Also: nearly all actives have a fitted effect of over 45% in size. Also: potency is read from the fitted curve at half-maximal effect. Summed up: as §2
Assay [10] in a line: High-throughput drug toxicity screening in the BPDCN cell line Cal-1 (AID 1224825). The conditions noted are these: Cal-1 BPDCN cell viability, qHTS; at 45.8 µM (top of the series) unless noted. Summed up: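 Cal-1 cells, 500 per well in phenol-red-free RPMI with 10% FBS, exposed to compounds for 48 hours at 37C, 5% CO2. Viability read by CellTiter-Glo luminescence; percent activity normalized to DMSO (100%) and 9.2 uM bortezomib final (0%).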

Results filed as inconclusive are left out. The source made the active and inactive calls. Unless noted, calls follow the shape of the dose curve; as a rule, active = well fitted inhibition curve with a large enough effect; inconclusive = small, poorly fitted or top-dose-only effect; inactive = no such curve, though single readings can be large or run the other way.

For `OCc1ccccc1O[C@@H]1O[C@H](CO)[C@H](O)[C@H](O)[C@H]1O`, in [1], the parasite growth, % of control (lower = inhibition) was determined as 89.7%. The growth, % of control in [2] was found to be 92.1%. The cell viability, % of control (lower = more cytotoxic) in assay [3] was 151%. In addition, the Potency result in assay [4], in assay [5], in [6], in assay [7], in [8] and in [9] was “inactive” in each case.
On to `CCCCCN=C(N)NN=Cc1c[nH]c2ccc(OC)cc12`, for which the parasite growth, % of control (lower = inhibition) in assay [1] was determined as 22.5%. Moreover, the growth, % of control in assay [2] is 6.26%. Further, the cell viability, % of control (lower = more cytotoxic) in [3] was determined as 38.7%. Moreover, the Potency entry in assay [4] and in assay [5] was “inactive” in each case. The Potency in assay [6] was 6.62 µM (active); in [7] it was 10.5 µM (active); in assay [8], 6.62 µM (active); in assay [9], 4.18 µM (active).
Regarding `OC[C@@H](O)[C@@H](O)[C@H](O)[C@@H](O)CO`, in assay [1], the parasite growth, % of control (lower = inhibition) came out at 92%. The compound also came in with a growth, % of control in assay [2] of 70.6%. Further, the cell viability, % of control (lower = more cytotoxic) in assay [3] came to 201%. The Potency result in assay [4], in assay [5], in assay [6], in [8] and in assay [9] was “inactive” each time.
For `CN1[C@H]2CC(OC(=O)[C@@H](CO)c3ccccc3)C[C@H]1[C@H]1O[C@H]12` (stereo partly specified), the growth, % of control in assay [2] turned out to be 107%. Besides, the cell viability, % of control (lower = more cytotoxic) in [3] is 189% [at 23.2 µM]. Also, the Potency entry in assay [4], in assay [5], in assay [6], in assay [7], in assay [8] and in assay [9] was “inactive” in each case.
On to `CC(C)C[C@H](NC(=O)[C@@H](NC(=O)c1cccc(-c2ccccc2)n1)[C@@H](C)O)B(O)O`, for which, in assay [1], the parasite growth, % of control (lower = inhibition) is 7.67%. Further, the growth, % of control in assay [2] came out at 3.76%. The cell viability, % of control (lower = more cytotoxic) in [3] amounted to 3.77%. Also, the Potency result in assay [4] and in assay [5] was “inactive” each time. Further, the Potency is 0.059 µM (active) in assay [6], 0.0743 µM (active) in assay [7], 0.0372 µM (active) in [8] and 0.0662 µM (active) in [9].
As to `CC(C(C)N1CC(=O)NC(=O)C1)N1CC(=O)NC(=O)C1` (stereo unspecified), the parasite growth, % of control (lower = inhibition) in assay [1] came out at 105%. Besides, the growth, % of control in assay [2] stood at 98.2%. The cell viability, % of control (lower = more cytotoxic) in assay [3] was found to be 158%. Further, the Potency entry in [4] and in assay [5] was “inactive” in each case. The Potency in [6] is 0.743 µM (active); in assay [7], 0.59 µM (active); in assay [8], 0.743 µM (active).
Consider `CCOC(=O)[C@@H](N)Cc1ccc(-c2cc(O[C@H](c3ccc(Cl)cc3-n3ccc(C)n3)C(F)(F)F)nc(N)n2)cc1`, for which the parasite growth, % of control (lower = inhibition) in [1] turned out to be 43.9%. The compound also showed a growth, % of control in assay [2] of 15.8%. Further, the cell viability, % of control (lower = more cytotoxic) in [3] came out at 10.1%. For the same compound, the Potency entry in [4] and in assay [5] was “inactive” throughout. Further, the Potency in [6] is 26.4 µM (active); in [7], 23.5 µM (active); in assay [8], 26.4 µM (active).
Turning to `OCCNC1CCCc2c1[nH]c1ccc(-c3ccccc3)cc21` (stereo unspecified), the parasite growth, % of control (lower = inhibition) in [1] amounted to 13.3%. In assay [2], this compound came in with a growth, % of control of 3.72%. Further, in assay [3], the cell viability, % of control (lower = more cytotoxic) was found to be 1.69%. Besides, the Potency result in [4] and in assay [5] was “inactive” each time. The figures for the Potency in [6], in assay [8] and in assay [9] were 26.4 µM (active), 23.5 µM (active) and 18.7 µM (active), respectively.
In the case of `O=C(Nc1cc2cc[nH]c2cn1)c1ccccc1`, the parasite growth, % of control (lower = inhibition) in assay [1] was determined as 39.2%. This compound also had a growth, % of control in assay [2] of 75.4%. Moreover, in [3], the cell viability, % of control (lower = more cytotoxic) worked out at 13.5%. In addition, the Potency in assay [4] is 4.69 µM (active); in assay [5], 5.26 µM (active); in assay [7], 13.2 µM (active); in assay [8], 14.8 µM (active); in assay [9], 13.2 µM (active).
As to `CC(C)(O)Cn1c(NC(=O)c2ccc(-c3cn[nH]c3)s2)nc2cc(CN3CCOCC3)ccc21`, the parasite growth, % of control (lower = inhibition) in assay [1] turned out to be 9.94%. Further, the growth, % of control in assay [2] came out at 6.36%. Also, the cell viability, % of control (lower = more cytotoxic) in assay [3] was determined as 7.04%. This compound yielded a viability (% of control) in [10] of 3.65%. Besides, in [4], the Potency result is “inactive”. Moreover, the Potency was 1.66 µM (active) in [6], 1.66 µM (active) in assay [7], 2.96 µM (active) in assay [8] and 3.32 µM (active) in assay [9].
For `CCCNS(=O)(=O)Nc1ncnc(OCCOc2ncc(Br)cn2)c1-c1ccc(Br)cc1`, the parasite growth, % of control (lower = inhibition) in [1] turned out to be 82.3%. The growth, % of control in assay [2] is 88.3%. Moreover, the cell viability, % of control (lower = more cytotoxic) in assay [3] came to 180%. Moreover, the Potency entry in assay [4], in assay [5], in assay [6], in [7], in assay [8] and in [9] was “inactive” throughout.
For the compound `CC(=O)SCC(Cc1ccccc1)C(=O)NCC(=O)OCc1ccccc1` (stereo unspecified), in assay [1], the parasite growth, % of control (lower = inhibition) was 60.4%. Moreover, in assay [2], the growth, % of control stood at 65.1%. Further, the cell viability, % of control (lower = more cytotoxic) in assay [3] is 5.18%. In addition, the Potency entry in [4] and in assay [5] was “inactive” in each case. In addition, the Potency in [6] was 0.59 µM (active); in assay [8], 1.05 µM (active).
`CC(C)n1cnc2c(NCCc3ccc(O)cc3)nc(-c3csc4ccccc34)nc21`: the parasite growth, % of control (lower = inhibition) in assay [1] turned out to be 13.2%. Also, the growth, % of control in assay [2] is 8.98%. Besides, the cell viability, % of control (lower = more cytotoxic) in assay [3] worked out at 11.4%. Besides, the Potency entry in [4] and in [5] was “inactive” throughout. Besides, the Potency in assay [6] is 2.35 µM (active); in [7], 4.18 µM (active); in assay [8], 13.2 µM (active); in assay [9], 4.18 µM (active).
With `O=C1CSC(=O)N1C(CCc1ccncc1)COc1ccc(-c2cccc([N+](=O)[O-])c2)cc1` (stereo unspecified), in [1], the parasite growth, % of control (lower = inhibition) amounted to 32.8%. This compound also displayed a growth, % of control in assay [2] of 4.69%. Besides, in assay [3], the cell viability, % of control (lower = more cytotoxic) is 188%. The Potency entry in assay [4] and in assay [5] was “inactive” in each case. Besides, the Potency is 2.96 µM (active) in assay [6], 4.69 µM (active) in [7], 13.2 µM (active) in [8] and 6.62 µM (active) in assay [9].
On to `Cn1cc(C2=C(c3c4n(c5ccccc35)CCC(CN)C4)C(=O)NC2=O)c2ccccc21` (stereo unspecified), for which the parasite growth, % of control (lower = inhibition) in assay [1] was determined as 11%. The compound also came in with a growth, % of control in assay [2] of 3.72%. Moreover, the cell viability, % of control (lower = more cytotoxic) in assay [3] was determined as 3.32%. For the same compound, the Potency result in assay [4] and in [5] was “inactive” in each case. For the same compound, the Potency in [6] was 16.6 µM (active); in [7], 16.6 µM (active); in assay [8] it was 18.7 µM (active); in assay [9] it was 20.9 µM (active).
For `COc1ccc2c(c1OC)C(=O)OC2[C@H]1c2c(cc3c(c2OC)OCO3)CCN1C` (stereo partly specified), the parasite growth, % of control (lower = inhibition) in [1] was found to be 20.6%. The compound further came in with a growth, % of control in [2] of 16.4%. For the same compound, the cell viability, % of control (lower = more cytotoxic) in assay [3] turned out to be 24.5%. The Potency entry in assay [4], in assay [5] and in [9] was “inactive” in each case. The values for the Potency in [6], in [7] and in assay [8] were 0.0935 µM (active), 0.235 µM (active) and 0.0526 µM (active), respectively.
